Three compounds from ChEMBL document CHEMBL4513151, “CO-ADD screening of Institut Català d'Investigació Química (Spain) compounds” can be followed below.

Values joined by “and” are separate entries in the source; they are usually repeats but may differ in a detail not shown here. Equal entries are not always repeated. Results with a measured potency or affinity are listed apart.

In this assay the test system is Escherichia coli. Conditions: Concentration 32 ug.mL-1; ASSAY_TEST Inhibition of Bacterial Growth; detection method Absorption (OD600); MEDIA CAMHB; plate type 384well; NBS; CORNING #3640; time 18 hr, 32 ug/mL.
With `C[C@]12CC[C@@](c3ccc(C(F)(F)F)cc3)(O1)[C@H]1C=C[C@H](OC(=O)c3ccccc3)[C@H]12`, the Inhibition (usually the drop in the measured response relative to a control, in per cent) is 2.03% and 5%. For `C[C@]12CC[C@@](C3CC3)(O1)[C@H]1C=C[C@H](OC(=O)c3ccccc3)[C@H]12`, the Inhibition is -1.08% and -3.45%.

For the compound `C[C@]12CC[C@@](c3ccccc3)(O1)[C@H]1C=C[C@H](OC(=O)c3ccccc3)[C@H]12`, the Inhibition was -5.43% and -1.36%.
